Growth data for 17 molecules are collected here from PubChem BioAssay (NCI).

Test systems include T-47D breast; BT-549 breast; MDA-MB-435 melanoma; SW-620 colon; MCF7 breast; HCT-116 colon; KM12 colon; HCC-2998 colon.
Holding throughout (experiment): NCI-60 one-dose screen, 48 h (100 = growth as untreated, 0 = no growth, -100 = all killed)
What all share (settings): 10 µM

The panel holds about 83,000 compounds, 20% with a hit somewhere; the sample as a whole holds those more often.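 Percent growth is the endpoint: 0 to 100 indicates growth inhibition (40 means 60% inhibition), 0 means no net growth, and negative values indicate cell death.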 Values without a mark were called inactive. Activity calls are given as the source filed them. The calls were made as follows: active = growth percent below 10; inactive = the rest.

`NS(=O)(=O)Oc1ccc(-c2ccc3sccc3c2)cc1`: the growth with T-47D breast is 105%; in the test on BT-549 breast it was 91.1%; with MDA-MB-435 melanoma, 104%; in the test with SW-620 colon it was 99.9%; in the test with MCF7 breast it was 120%; in the test on HCT-116 colon, 95.3%. Besides, the growth in the test with KM12 colon is 101%.
As to `C/C(=C/CCC(C)[C@@H]1CC[C@]2(C)C3=C(CC[C@@]12C)[C@@]1(C)CCC(=O)C(C)(C)[C@@H]1CC3)C(=O)O` (some centres not stated), the growth is -48.9% (active) with T-47D breast; -90.8% (active) in the test with BT-549 breast; -75% (active) with MDA-MB-435 melanoma; -85.2% (active) in the test with SW-620 colon; -54.8% (active) in the test with MCF7 breast; -93.1% (active) with HCT-116 colon. The growth with KM12 colon was -87.6% (active).
`COc1ccc(Cl)cc1Nc1nc(C(F)(F)F)ccc1C(=O)N/N=C/c1cc(OC)c(OC)c(OC)c1`: the growth in the test on T-47D breast was 29.7%; in the test on BT-549 breast, 15.9%; in the test with MDA-MB-435 melanoma, 37.1%; in the test with SW-620 colon it was 16.7%; with MCF7 breast it was 17.8%; with HCC-2998 colon, 8.93% (active).
Consider `COc1ccc(/C(C#N)=C/c2ccccc2OC)cc1`, for which the growth in the test with T-47D breast was 26%; in the test on BT-549 breast it was 37.1%; in the test on MDA-MB-435 melanoma, -19.4% (active); in the test on SW-620 colon, 22.8%; in the test on MCF7 breast, 14.8%; with HCT-116 colon it was 18.1%. Further, the growth in the test on KM12 colon is 32.2%.
`COc1ccc(-c2nnc(SCC(=O)Nc3ccc(C(=O)/C=C/c4ccccc4)cc3)n2-c2ccccc2)cc1OC`: the growth is 72.9% in the test with T-47D breast; 92.8% with BT-549 breast; 86.1% in the test with MDA-MB-435 melanoma; 66.4% in the test with SW-620 colon; 36.4% in the test with MCF7 breast; 17% in the test with HCT-116 colon. The growth in the test with KM12 colon was 91.7%.
Consider `CCCCC/C=C/C/C=C/CCCCCCCC1=NC(C)(C)CN1C(C)C`, for which the growth was 16.5% with T-47D breast; 77.8% in the test on BT-549 breast; 15.9% in the test on MDA-MB-435 melanoma; -70.3% (active) in the test on SW-620 colon; -16.4% (active) with MCF7 breast; -36.8% (active) with HCT-116 colon. The growth in the test with KM12 colon is -92% (active).
In the case of `COc1cc2cc(Oc3ccc(NC(=O)Nc4ccc(Cl)c(C(F)(F)F)c4)cc3)c(C)nc2cc1OC`, the growth is 21.4% with T-47D breast; -38.7% (active) in the test with BT-549 breast; -25.7% (active) with MDA-MB-435 melanoma; 7.51% (active) in the test with SW-620 colon; 2.59% (active) in the test on MCF7 breast; -87.3% (active) in the test with HCT-116 colon. The growth in the test with KM12 colon is -16.4% (active).
On to `O=C1/C(=C/c2ccc([N+](=O)[O-])s2)Oc2cc(Cl)ccc21`, for which the growth in the test on T-47D breast is 11.2%; in the test with BT-549 breast it was -55% (active); in the test with MDA-MB-435 melanoma, -25.7% (active); in the test on SW-620 colon, -40.9% (active); with MCF7 breast, 4.42% (active); in the test on HCT-116 colon, -17.8% (active). Besides, in the test with KM12 colon, the growth is -28.4% (active).
For the molecule `COc1cc(-c2nn(-c3ccc(NC(=O)NCCCNC(=O)c4ccccc4)cc3)cc2-c2ccncc2)ccc1Cl`, the growth in the test on T-47D breast was 67.5%; in the test with BT-549 breast, 22.8%; in the test on MDA-MB-435 melanoma it was 2.49% (active); in the test with SW-620 colon it was 33.3%; in the test with MCF7 breast, 12.8%; with HCT-116 colon, 9.58% (active). In addition, the growth in the test with KM12 colon was 20%.
In the case of `c1ccc2c(c1)Cc1ccccc1N2CCN1CCCCC1`, the growth is 90.3% in the test with T-47D breast; 86.3% with BT-549 breast; 106% in the test on MDA-MB-435 melanoma; 89.1% in the test on SW-620 colon; 89.4% in the test on MCF7 breast; 56.8% in the test with HCT-116 colon. Besides, the growth in the test with KM12 colon was 95.3%.
With `Clc1nc2ccccc2cc1Cn1nnc(Cc2ccccc2)n1`, the growth is 26.1% in the test with T-47D breast; 38.9% in the test with BT-549 breast; 65.3% in the test on MDA-MB-435 melanoma; 86.6% with SW-620 colon; 45.8% with MCF7 breast; 35.1% with HCT-116 colon. The growth in the test on KM12 colon was 66.3%.
For `CC1(C)N=C(N)N=C(N)N1c1cccc(C#N)c1`, the growth in the test on T-47D breast was 99.7%; with BT-549 breast, 81.6%; in the test with MDA-MB-435 melanoma, 36.2%; in the test on SW-620 colon, 29.9%; in the test on MCF7 breast, 52%; in the test with HCT-116 colon it was 17.1%. For the same molecule, in the test with KM12 colon, the growth is 47.7%.
Regarding `CC(=O)Nc1cc2c(cc1Cl)Cc1cc(Cl)ccc1-2`, the growth in the test on T-47D breast is 29.2%; with BT-549 breast it was 99.2%; in the test on MDA-MB-435 melanoma, 98.4%; in the test with SW-620 colon it was 97.5%; in the test on MCF7 breast, 40.1%; in the test on HCT-116 colon, 99.3%. The growth in the test with KM12 colon was 87.4%.
In the case of `CCC(=O)OC1CCC2C3CCC(=O)OC3C(C)(CCC(=O)O)CC12C` (configuration not stated), the growth in the test on T-47D breast is 37.7%; in the test on BT-549 breast, -8.83% (active); in the test with MDA-MB-435 melanoma it was -15.3% (active); with SW-620 colon it was -11.3% (active); in the test with MCF7 breast it was 30.9%; in the test with HCC-2998 colon, 5.22% (active).
With `O=C(CCC(C(=O)c1ccccc1)c1ccccc1)c1ccccc1` (configuration not stated), the growth is 66.6% in the test on T-47D breast; 54.5% in the test with BT-549 breast; 4.52% (active) in the test with MDA-MB-435 melanoma; 41.9% with SW-620 colon; 72% in the test with MCF7 breast; 76.6% in the test with HCC-2998 colon. For the same molecule, the growth in the test with KM12 colon is 34.5%.
Regarding `C(=N\Nc1ncnc2sc3c(c12)CCNC3)/c1cccc2ccccc12`, the growth was 103% with T-47D breast; 92.5% with BT-549 breast; 97.7% in the test on MDA-MB-435 melanoma; 2.91% (active) in the test on SW-620 colon; 37.8% in the test on MCF7 breast; 8.77% (active) in the test with HCT-116 colon. Also, the growth in the test with KM12 colon was 82.4%.
As to `O=C(Nc1cc([N+](=O)[O-])c2[nH]c(=O)c3ccccc3c2c1)C(F)(F)F`, the growth with T-47D breast was 105%; in the test on BT-549 breast, 86.5%; in the test with MDA-MB-435 melanoma, 102%; in the test on SW-620 colon, 64.5%; in the test with MCF7 breast, 82%; in the test with HCT-116 colon it was 56.5%. In addition, the growth in the test with KM12 colon was 87.2%.
